{
  "source": "PubChem BioAssay (NCATS)",
  "key": {"[1]": {"test": "qHTS assay to identify small molecules that stimulate interleukin-8 (IL-8) secretion (AID 651758; active means well fitted activation curve with a large enough effect in the signal ratio; the % refers to the signal ratio; further: 0% is about no effect)", "how_it_was_run": "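Secreted IL-8 measured by TR-FRET sandwich (cryptate and XL665 antibodies) from THP-1 cells exposed to compound overnight (16 hrs, 37 C).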"}, "[2]": {"target": "Arylsulfatase A (Homo sapiens) (UniProt P15289)", "sequence (P15289 whole entry, looked up)": "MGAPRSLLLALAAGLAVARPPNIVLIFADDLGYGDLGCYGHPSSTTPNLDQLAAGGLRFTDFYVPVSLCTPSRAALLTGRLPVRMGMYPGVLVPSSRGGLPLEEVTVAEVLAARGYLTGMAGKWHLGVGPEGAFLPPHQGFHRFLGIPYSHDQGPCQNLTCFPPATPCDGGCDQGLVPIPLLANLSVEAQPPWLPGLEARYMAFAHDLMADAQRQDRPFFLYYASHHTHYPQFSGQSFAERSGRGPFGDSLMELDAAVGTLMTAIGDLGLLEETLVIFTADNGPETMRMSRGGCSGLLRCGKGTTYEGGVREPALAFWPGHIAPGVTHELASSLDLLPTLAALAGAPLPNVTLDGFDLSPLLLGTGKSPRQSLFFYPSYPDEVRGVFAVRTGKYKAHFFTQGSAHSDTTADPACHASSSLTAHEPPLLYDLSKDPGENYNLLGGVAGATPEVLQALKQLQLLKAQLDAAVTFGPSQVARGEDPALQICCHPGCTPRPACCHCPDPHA", "test": "qHTS screen for enhancers of Arylsulfatase A (ASA1): LOPAC Validation Assay (AID 720538)", "conditions": "outcome: at 57.5 µM (top of the series)", "how_it_was_run": "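Read-out: fluorescence at Ex=525/Em=598 nm after 1N NaOH final stop. Patient fibroblasts carrying ASA-I179S had 48h compound exposure, then 14h room-temperature pNCS hydrolysis (0.5mM final) in lysis buffer. Signal increase = enhanced activity.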"}},
  "note": "Results filed as inconclusive are left out. Active and inactive are the calls of the source. Unless noted, the call rests on the fitted dose curve; in most records, active means well fitted activation curve with a large enough effect; inconclusive means small, poorly fitted or top-dose-only effect; inactive means no such curve, though single readings can be large or run the other way.",
  "data": [
    {"smiles": "C/C=C/c1ccc(O)c(OC)c1", "values": [
      {"measurement": "outcome", "setting": "[1]", "value": "inactive"}
    ]},
    {"smiles": "NC(=O)c1ccccc1O", "values": [
      {"measurement": "outcome", "setting": "[1]", "value": "inactive"}
    ]},
    {"smiles": "NC(N)=NCc1cccc(I)c1", "values": [
      {"measurement": "outcome", "setting": "[2]", "value": "inactive"}
    ]},
    {"smiles": "CN=C(N)NCCC[C@H](N)C(=O)O", "values": [
      {"measurement": "outcome", "setting": "[2]", "value": "inactive; inhibitor; fitted 0.0054 uM"}
    ]}
  ]
}
